For nine compounds, outcome and AC50 results are on record in PubChem BioAssay (EPA / NIEHS).

Assay [1] in a line: CCTE_Harrill_HTTr_Apoptosis_MCF7: CCTE's 6-hour Apoptosis Assessment for the High-Throughput Transcriptomics (HTTr) Platform, in MCF-7 cells cultured in DMEM + 10% fetal bovine serum, Harrill Lab (AID 2284011). Put shortly:
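MCF-7 cells in DMEM + 10% fetal bovine serum were exposed to chemicals for 6 hours over an eight-point dilution series. Caspase-3/7 activation was imaged by high content imaging with CellEvent Caspase 3/7 Green; bidirectional fitting used DMSO as baseline.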

The nature of assay [2]: CCTE_Harrill_HTTr_CellCount_MCF7: CCTE's Cell Proliferation Assessment for the High-Throughput Transcriptomics (HTTr) Platform, Harrill Lab (AID 2284012; active = hit-call score of the fitted dose curve at least 0.9, where 1 is the maximum;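 also: cells exposed to compound for six hours; intended direction is loss of nuclei count meaning fewer cells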). An outline of the steps: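 Chemicals in eight-point dilution series are added to MCF-7 cells for six hours, nuclei are stained with Hoechst and imaged, and per-well nuclei counts are fitted in both directions relative to DMSO controls.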

Assay [3] in a line: CCTE_Shafer_MEA_acute_burst_number: CCTE's Neural Acute Assay for Single-Electrode Bursts, Shafer Lab (AID 2284013). Put shortly:
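Primary rat cortical neurons on 16-electrode MEA wells, treated on DIV 13 or 15 with compound at 0.03-40 uM. Single-electrode burst count from 40-min recordings at 37 C before and after exposure; percent change from baseline per well, DMSO negative control.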

The nature of assay [4]: CCTE_Shafer_MEA_acute_burst_duration_mean: CCTE's Neural Acute Assay for Mean Burst Duration, Shafer Lab (AID 2284014).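 Also: hits are decreases in mean burst duration relative to DMSO controls.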 Put shortly:
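Rat primary cortical neurons on 48-well MEA, treated at DIV 13 or 15 with 0.03-40 uM in at least 3 wells. Value is percent change in mean burst duration, comparing 40 min recordings at 37 C before and during exposure.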

Assay [5] is described as follows: CCTE_Shafer_MEA_acute_per_burst_spike_number_mean: CCTE's Neural Acute Assay for Average Number of Spikes Per Burst, Shafer Lab (AID 2284015).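 Also: hits are decreases in mean spikes per burst versus baseline.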 An outline of the steps: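 Percent change in mean spikes per single-electrode burst is compared between a 40 min baseline and a 40 min recording with compound (0.03-40 uM). Cultures were rat cortical neurons on MEA plates at DIV 13 or 15, recorded at 37 C, with DMSO as the negative control.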

A short description of assay [6]: CCTE_Shafer_MEA_acute_interburst_interval_mean: CCTE's Neural Acute Assay for Mean Interburst Interval, Shafer Lab (AID 2284016).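 Also: percent change of mean interburst interval versus each well's own pre-dose baseline; curves fitted for decrease in interburst interval relative to DMSO.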 Put shortly: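 Percent change in mean single-electrode interburst interval was calculated per well from 40 min recordings before and after compound (0.03-40 uM). Recordings were made at 37 C on rat cortical cultures at DIV 13 or 15, with spikes detected at 8x rms threshold.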

Assay [7] is described as follows: CCTE_Shafer_MEA_acute_burst_percentage_mean: CCTE's Neural Acute Assay for Percentage of Spikes in a Burst, Shafer Lab (AID 2284017).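 As to AC50: curve fitted for loss of signal so potency reflects decreased burst percentage.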 Put shortly: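 Well-level mean burst percentage from a 40-min recording after compound (0.03-40 uM) expressed as percent change from a 40-min baseline at 37C. Cultures: primary rat cortical neurons on MEA, dosed on DIV 13 or 15; fitted downward relative to DMSO.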

Assay [8] is described as follows: CCTE_Shafer_MEA_acute_burst_percentage_std: CCTE's Neural Acute Assay for Standard Deviation of Burst Percentage, Shafer Lab (AID 2284018).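 Also: fitted in the negative direction so actives lower burst percentage SD.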 An outline of the steps: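 Rat primary cortical neurons on 48-well MEAs, DIV 13 or 15, 37 C. 40-min baseline then 40-min recording with compound (0.03-40 uM); well-level SD of per-electrode burst spike percentage, expressed as percent change from baseline.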

Assay [9] can be described thus: CCTE_Shafer_MEA_acute_per_network_burst_spike_number_std: CCTE's Neural Acute Assay for Standard Deviation of Number of Spikes in a Network Burst, Shafer Lab (AID 2284020).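 Also: fitted for decrease in spike-number SD versus DMSO so actives lower it.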 An outline of the steps: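 Rat primary cortical neurons on 48-well MEA (16 electrodes/well), treated DIV 13 or 15 at 0.03-40 uM, ≥3 wells per compound. 40 min recordings at 37 C before and after dosing; value is percent change in network-burst spike-number SD, negative direction vs DMSO.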

Assay [10] in a line: CCTE_Shafer_MEA_acute_per_network_burst_electrodes_number_mean: CCTE's Neural Acute Assay for Mean Number of Electrodes in a Network Burst, Shafer Lab (AID 2284021).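 Also: curves fitted for decreases only so hits reduce electrodes per burst.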 Put shortly:
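Rat primary cortical neurons on 16-electrode MEA wells were recorded 40 min at baseline on DIV 13 or 15, then 40 min after compound (0.03-40 uM), at 37 C. Value is percent change per well, fitted in loss direction versus DMSO.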

The nature of assay [11]: CCTE_Shafer_MEA_acute_network_burst_percentage: CCTE's Neural Acute Assay for Percentage of Network Bursts, Shafer Lab (AID 2284022).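 Also: curves fitted for loss so actives lower network burst percentage.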 An outline of the steps: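 Primary rat cortical neurons on 16-electrode MEA wells, treated on DIV 13 or 15 with compound (0.03-40 uM); 40-min baseline and 40-min post-exposure recordings at 37 C. Value is percent change in spikes within network bursts versus baseline, DMSO negative control.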

A short description of assay [12]: CCTE_Shafer_MEA_acute_cross_correlation_area: CCTE's Neural Acute Assay for Area of Cross Correlation, Shafer Lab (AID 2284024).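 Also: area under pooled inter-electrode spike cross-correlation near zero lag as percent change from own baseline; curves fitted for loss of cross-correlation area so actives lower synchrony.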 An outline of the steps:
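Primary rat cortical neurons on 48-well MEA plates (16 electrodes/well) were recorded 40 min at baseline on DIV 13 or 15, then 40 min with compound (0.03-40 uM) at 37 C; cross-correlation area expressed as percent change from baseline.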

The nature of assay [13]: CCTE_Shafer_MEA_acute_synchrony_index: CCTE's Neural Acute Assay for Synchrony, Shafer Lab (AID 2284027).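 Also: fitted for loss of signal so actives lower synchrony relative to DMSO.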 Put shortly: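 Readout is percent change in the unitless network synchrony index (0 low, 1 high) between a 40-min baseline and a 40-min recording in compound. Cultures were primary rat cortical neurons on MEAs, treated at 0.03-40 uM on DIV 13 or 15.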
For assay [14], the target named is Estrogen receptor (Homo sapiens) (UniProt P03372). Put plainly: CCTE_Deisenroth_AIME_384WELL_LUC_Active: CCTE's 384-well Estrogen Receptor Transactivation Assay with AIME metabolic competence (ERTA luciferase; metabolism positive), Deisenroth Lab (AID 2284030; active = hit-call score of the fitted dose curve at least 0.9, where 1 is the maximum). An outline of the steps: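 Test chemicals (10-point series, 0.002 - 200 uM) were preincubated 2 hours with alginate-immobilized phenobarbital/beta-naphthoflavone-induced male Sprague Dawley rat liver S9; conditioned medium then went onto VM7Luc4E2 breast cells for 24 hour. Luciferase gain-of-signal fitted relative to 17beta-estradiol.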
Chain of Estrogen receptor (Homo sapiens) (P03372 whole entry, looked up): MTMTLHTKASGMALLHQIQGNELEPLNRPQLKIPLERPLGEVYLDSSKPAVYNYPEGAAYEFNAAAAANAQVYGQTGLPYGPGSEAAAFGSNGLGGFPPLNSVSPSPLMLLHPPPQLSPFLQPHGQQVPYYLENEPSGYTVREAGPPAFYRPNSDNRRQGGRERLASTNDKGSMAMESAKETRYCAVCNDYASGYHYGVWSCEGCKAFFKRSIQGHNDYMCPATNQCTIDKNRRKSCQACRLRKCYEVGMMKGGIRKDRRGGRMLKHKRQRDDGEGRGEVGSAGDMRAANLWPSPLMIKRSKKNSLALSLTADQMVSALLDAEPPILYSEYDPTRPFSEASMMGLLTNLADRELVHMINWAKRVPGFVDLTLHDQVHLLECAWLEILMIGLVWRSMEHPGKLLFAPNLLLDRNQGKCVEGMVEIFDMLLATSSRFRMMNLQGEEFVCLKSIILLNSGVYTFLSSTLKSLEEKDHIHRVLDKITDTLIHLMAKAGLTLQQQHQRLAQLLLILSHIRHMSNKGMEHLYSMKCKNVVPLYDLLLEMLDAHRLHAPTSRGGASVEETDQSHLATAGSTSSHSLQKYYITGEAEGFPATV

The target is the same in assay [15]. Put plainly: CCTE_Deisenroth_AIME_384WELL_LUC_Inactive: CCTE's 384-well Estrogen Receptor Transactivation Assay without AIME metabolic competence (ERTA luciferase; metabolism negative), Deisenroth Lab (AID 2284038; active = hit-call score of the fitted dose curve at least 0.9, where 1 is the maximum;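 also: VM7Luc4E2 breast cells given medium preincubated 2 h with S9-free microspheres; hits raise estrogen receptor luciferase signal so potencies reflect agonists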). Put shortly: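 Metabolism-negative mode: chemicals (10-point, 0.002–200 uM) held 2 h with alginate-water microspheres, then conditioned medium applied to VM7Luc4E2 cells for 24 h. Luciferase induction referenced to 17beta-estradiol.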

The nature of assay [16]: CCTE_Shafer_MEA_dev_firing_rate_mean: CCTE's Neural Network Formation Assay for Mean Firing Rate, Shafer Lab (AID 2284031).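 Also: AUC of well mean spike rate recorded on DIV 5 7 9 and 12.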 Put shortly:
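Rat primary cortical neurons were seeded on multielectrode arrays and treated from plating through day 12, with redosing at each feed. Spontaneous spiking was recorded four times; mean firing rate AUC was fitted downward against DMSO.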

Assay [17] can be described thus: CCTE_Shafer_MEA_dev_per_burst_spike_percent: CCTE's Neural Network Formation Assay for Percent of Spikes in a Burst, Shafer Lab (AID 2284032). An outline of the steps: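 Rat primary cortical neurons on 16-electrode MEA wells, dosed from plating day 0 for 12 days with renewal on DIV 5 and 9; spikes-in-bursts percentage averaged over bursting electrodes, collapsed as AUC across days 5, 7, 9, 12; loss direction versus DMSO.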

Assay [18] concerns the target Estrogen receptor (Homo sapiens) (UniProt P03372). Put plainly: CCTE_Deisenroth_AIME_96WELL_LUC_Active: CCTE's 96-well Estrogen Receptor Transactivation Assay with AIME metabolic competence (ERTA luciferase; metabolism positive), Deisenroth Lab (AID 2284023; active = hit-call score of the fitted dose curve at least 0.9, where 1 is the maximum). An outline of the steps: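 Chemicals pre-incubated 2 h with alginate-immobilized phenobarbital/beta-naphthoflavone-induced male Sprague Dawley rat liver S9, then medium transferred to VM7Luc4E2 cells for 24 h luciferase read-out. 10-point series 0.002 - 200 uM; fitted relative to 17beta-estradiol.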

Assay [19] has the same target. Put plainly: CCTE_Deisenroth_AIME_96WELL_LUC_Inactive: CCTE's 96-well Estrogen Receptor Transactivation Assay without AIME metabolic competence (ERTA luciferase; metabolism negative), Deisenroth Lab (AID 2284025; active = hit-call score of the fitted dose curve at least 0.9, where 1 is the maximum). Put shortly:
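VM7Luc4E2 breast cells, luciferase read 24 h after dosing with medium pre-incubated 2 h on alginate-water lids (metabolism negative). 10-point series 0.002–200 uM, single technical replicate, n≥4; fit relative to 17beta-estradiol.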

Records with an inconclusive call do not appear. Activity calls are given as the source filed them. The calls were made as follows, unless noted: active = hit-call score of the fitted dose curve at least 0.9, where 1 is the maximum; inactive = score below 0.9.

`O=c1[nH]sc2ccccc12`: the result in assay [1], in assay [2], in assay [3], in assay [4], in assay [5] and in assay [8] was inactive. Moreover, the compound was classed as inactive in assay [9], in [10], in assay [14] and in assay [15]. The AC50 in assay [6] was 34.3 µM (active); in assay [7], 20 µM (active); in assay [11] it was 7.94 µM (active); in assay [12], 30.2 nM (active); in assay [13] it was 20 µM (active).

For `Cc1ccc(C(C)C)cc1`, the result in assay [1], in [2], in assay [14] and in assay [15] was inactive.

For `Cc1cc2c(cc1C(F)(F)F)N(C(=O)Nc1ccc(Oc3cccnc3C)nc1)CC2`, the outcome in assay [1], in assay [3], in assay [4], in assay [5], in assay [6] and in assay [7] was inactive. The compound was classed as inactive in assay [8], in assay [9], in assay [10], in assay [11], in assay [12] and in assay [13].

In the case of `COCC(C)OCC(C)OCC(C)O` (stereo unspecified), the result in assay [1], in assay [14] and in [15] was inactive.

`CC(C)(c1cc(Br)c(O)c(Br)c1)c1cc(Br)c(O)c(Br)c1`: the outcome in assay [1], in assay [3], in [4], in assay [5], in assay [6] and in assay [8] was inactive. Moreover, the compound was classed as inactive in [9], in assay [10], in assay [11], in assay [12], in assay [13] and in assay [16]. In [17], the compound was classed as inactive. The AC50 in assay [7] is 19.1 µM (active).

Regarding `NCc1cccc(C2CCN(C(=O)c3ccc(C#Cc4ccccc4F)o3)CC2)c1`, the AC50 in assay [1] is 61.4 µM (active); in [3] it was 8.95 µM (active); in assay [5], 35.3 µM (active); in assay [6], 4.14 µM (active); in assay [7] it was 30.8 µM (active); in assay [9] it was 20 µM (active). Moreover, the AC50 in assay [10] is 20 µM (active); in assay [11], 31.4 µM (active); in [13], 28.6 µM (active). In addition, the result in [2], in [4], in assay [8] and in assay [12] was inactive.

Take `CCN(CC)C(=O)c1cc(S(=O)(=O)Cc2ccccc2)c(N2CCC(c3ccccc3)CC2)cc1N(CC)CCN(C)C`: the result in assay [1], in [2], in assay [3], in assay [6], in assay [8] and in assay [9] was inactive. Also, the compound was called inactive in assay [10], in assay [12], in [14] and in [15]. The AC50 was 553 nM (active) in assay [4]; 1.54 µM (active) in assay [5]; 13 µM (active) in assay [7]; 13.3 µM (active) in assay [11]; 11.8 µM (active) in [13].

For the compound `CC1=CC(=O)/C(=C(/C)O)C(=O)O1`, the compound was classed as inactive in [3], in assay [4], in assay [5], in assay [6], in assay [7] and in [8]. Further, the result in [9], in [10], in assay [11], in [12] and in [13] was inactive.

For `O=c1ccc2ccccc2o1`, the result in assay [1], in assay [2], in assay [18] and in assay [19] was inactive.

In general, AC50 refers to the midpoint of the concentration-response curve, whichever way the signal moves.
